Test results from PubChem BioAssay (NCI).
Compounds without any hit were thinned out: in the full panel of roughly 79,000, 15% have a hit. Activity calls are given as the source filed them. Cut-off read from the data, not from the text of the source: active = growth inhibition above about 70%; inactive = the rest.

Columns and labels:
[1] = NCI Yeast Anticancer Drug Screen. Data for the rad52 strain (AID 147);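 note: 0% = growth of vehicle-treated control cultures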; details: S. cerevisiae rad52 mutant growth inhibition, stronger effect = higher value
How it was run: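 The repair-mutant yeast strain was incubated with compounds, then growth was read and inhibition derived relative to vehicle.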

[2] = NCI Yeast Anticancer Drug Screen. Data for the wt1 strain (AID 149);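 note: 0% = growth of vehicle-treated wt1 cultures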; details: S. cerevisiae wt1 strain (SPY 50644) growth inhibition, stronger effect = higher value
How it was run: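 Compounds are added to wt1 yeast cultures. Growth is then measured. Inhibition is expressed relative to vehicle-treated controls.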

[3] = NCI Yeast Anticancer Drug Screen. Data for the rad50EPP+ strain (AID 151);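 note: 0% = growth of vehicle-treated control cultures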; details: S. cerevisiae rad50 mutant strain, stronger effect = higher value
How it was run: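 Vehicle-normalised growth inhibition; rad50EPP+ yeast strain, altered in DNA damage repair, compound-treated.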

[4] = NCI Yeast Anticancer Drug Screen. Data for the mgt1 strain (AID 153); details: S. cerevisiae mgt1 mutant growth inhibition, stronger effect = higher value
How it was run: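 Vehicle-normalized growth inhibition is determined in mgt1 yeast, a strain selected for a defined alteration in DNA repair or cell cycle control.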

[5] = NCI Yeast Anticancer Drug Screen. Data for the rad50 strain (AID 155);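 note: 0% = growth of vehicle-only cultures of the same strain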; details: S. cerevisiae rad50 strain growth inhibition, stronger effect = higher value
How it was run: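 Inhibition values express reduced yeast growth in compound-treated cultures relative to vehicle-treated controls.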

[6] = NCI Yeast Anticancer Drug Screen. Data for the mec2-1 strain (AID 157); details: S. cerevisiae mec2-1 strain, stronger effect = higher value
How it was run: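 Mutant yeast (mec2-1) grown with compound; growth inhibition relative to vehicle control reported.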

[7] = NCI Yeast Anticancer Drug Screen. Data for the rad14 strain (AID 159);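 note: 0% = growth of vehicle-treated control cultures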; details: S. cerevisiae rad14 strain growth inhibition, stronger effect = higher value
How it was run: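 A mutant yeast strain defective in DNA damage repair is treated with compound; inhibition of its growth is scored against untreated, vehicle-exposed cultures.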

[8] = NCI Yeast Anticancer Drug Screen. Data for the sgs1 mgt1 strain (AID 161);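 note: 0% = growth of cultures given vehicle only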; details: S. cerevisiae sgs1 mgt1 strain, stronger effect = higher value
How it was run: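 Compounds are added to genetically altered yeast, and growth is compared with cultures given vehicle alone to give percent inhibition.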

[9] = NCI Yeast Anticancer Drug Screen. Data for the CLN2oe strain (AID 163);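 note: 0% = growth of vehicle-only control cultures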; details: S. cerevisiae CLN2oe strain, stronger effect = higher value
How it was run: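 Compounds are applied to yeast harbouring a defined cell-cycle control change; reduced growth compared with vehicle-treated controls gives the value.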

[10] = NCI Yeast Anticancer Drug Screen. Data for the cln2 rad14 strain (AID 165);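 note: 0% = growth equal to vehicle treated cultures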; details: S. cerevisiae cln2 rad14 strain, stronger effect = higher value
How it was run: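 Readout is yeast growth inhibition versus vehicle-treated controls, using a strain with cln2 and rad14 alterations exposed to compound.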

[11] = NCI Yeast Anticancer Drug Screen. Data for the bub3 strain (AID 167); details: S. cerevisiae bub3 mutant strain, stronger effect = higher value
How it was run: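 Steps: expose the mutant yeast strain to compound; grow alongside vehicle-treated cultures; measure growth; express inhibition against the vehicle cultures.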

[12] = NCI Yeast Anticancer Drug Screen. Data for the mlh1 strain (AID 171);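 note: 0% = growth of vehicle-treated control cultures of the same strain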; details: S. cerevisiae mlh1 strain growth inhibition, stronger effect = higher value
How it was run: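 Measured: yeast growth. Reference: vehicle-treated controls. Organism: strain with a defined alteration affecting DNA damage repair or cell cycle control, treated with compound.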

[13] = NCI Yeast Anticancer Drug Screen. Data for the sgs1 strain (AID 173);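 note: 0% = growth of vehicle-only control cultures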; details: S. cerevisiae sgs1 mutant, stronger effect = higher value
How it was run: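 Each compound was added to cultures of the altered yeast strain. Growth was recorded, and inhibition was derived by comparison with vehicle controls.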

[14] = NCI Yeast Anticancer Drug Screen. Data for the mlh1 rad18 strain (AID 175); details: S. cerevisiae mlh1 rad18 strain growth inhibition, stronger effect = higher value
How it was run: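 Genetically defined yeast (DNA repair-deficient) exposed to compounds; growth inhibition determined relative to vehicle.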

[15] = NCI Yeast Anticancer Drug Screen. Data for the rad18 strain (AID 177); details: S. cerevisiae rad18 mutant growth inhibition, stronger effect = higher value
How it was run: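 Vehicle-treated cultures served as the baseline for scoring compound-induced growth inhibition in DNA-repair-mutant yeast.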

[16] = at 5.0 µM (retest, dose inferred, filed as 0.5)
[17] = at 50.0 µM (retest, dose inferred, filed as 5.0)

Measured: growth inhibition

CC1CN(/N=C\c2ccc([N+](=O)[O-])o2)C(=O)O1 (stereo unspecified)
inactive: [1]; at 1.2 µM 1% | [1]; at 3.7 µM 3% | [1]; at 11.0 µM 9% | [1]; at 33.0 µM 19% | [1]; at 100.0 µM 59% | [2]; at 1.2 µM -2% | [2]; at 3.7 µM -2% | [2]; at 11.0 µM -2% | [2]; at 33.0 µM 1% | [2]; at 100.0 µM 10% | [3]; at 1.2 µM 0% | [3]; at 3.7 µM -1% | [3]; at 11.0 µM 4% | [3]; at 33.0 µM 15% | [3]; at 100.0 µM 48% | [4]; at 1.2 µM -1% | [4]; at 3.7 µM -1% | [4]; at 11.0 µM -1% | [4]; at 33.0 µM -1% | [4]; at 100.0 µM 9% | [5]; at 1.2 µM 9% | [5]; at 3.7 µM 46% | [5]; [16] 8% | [5]; at 11.0 µM 32% | [5]; at 33.0 µM 24% | [5]; [17] 53% | [6]; at 1.2 µM 2% | [6]; at 3.7 µM 4% | [6]; [16] -25% | [6]; at 11.0 µM 6% | [6]; at 33.0 µM 12% | [6]; [17] 46% | [6]; at 50.0 µM 20.6% | [6]; at 100.0 µM 45% | [7]; at 1.2 µM 0% | [7]; at 3.7 µM -3% | [7]; at 11.0 µM -2% | [7]; at 33.0 µM 10% | [7]; at 100.0 µM 47% | [8]; [16] 27% | [9]; at 1.2 µM -7% | [9]; at 3.7 µM -6% | [9]; at 11.0 µM -3% | [9]; at 33.0 µM -7% | [9]; at 100.0 µM -6% | [10]; [16] -3% | [10]; [17] 45% | [10]; at 50.0 µM 18.9% | [11]; at 1.2 µM -1% | [11]; at 3.7 µM 3% | [11]; [16] -8% | [11]; at 11.0 µM 0% | [11]; at 33.0 µM 2% | [11]; [17] 14% | [11]; at 50.0 µM 14.1% | [11]; at 100.0 µM 9% | [12]; at 1.2 µM 0% | [12]; at 3.7 µM -2% | [12]; at 11.0 µM -1% | [12]; at 33.0 µM 3% | [12]; at 100.0 µM 16% | [13]; at 1.2 µM 7% | [13]; at 3.7 µM 11% | [13]; at 11.0 µM 27% | [13]; at 33.0 µM 56% | [14]; [16] 18%
active: [5]; at 50.0 µM 75.7% | [5]; at 100.0 µM 72% | [8]; [17] 83% | [8]; at 50.0 µM 86.1% | [13]; at 100.0 µM 87% | [14]; [17] 71% | [14]; at 50.0 µM 85.8% | [15]; at 1.2 µM 78% | [15]; at 3.7 µM 85% | [15]; at 11.0 µM 88% | [15]; at 33.0 µM 93% | [15]; at 100.0 µM 97%

COc1c2c(c3c(c1CCC(=O)O)OC(C)(C)C=C3)OC(C)(C)C=C2
active: [1]; at 100.0 µM 98% | [2]; at 100.0 µM 97% | [4]; at 100.0 µM 99% | [5]; at 100.0 µM 98% | [6]; at 100.0 µM 98% | [7]; at 100.0 µM 98% | [9]; at 33.0 µM 80% | [9]; at 100.0 µM 99% | [10]; [17] 82% | [10]; at 50.0 µM 91.2% | [11]; at 50.0 µM 71.9% | [11]; at 100.0 µM 97% | [12]; at 100.0 µM 99% | [14]; at 50.0 µM 76.4% | [15]; at 100.0 µM 97%
inactive: [1]; at 1.2 µM -3% | [1]; at 3.7 µM 1% | [1]; at 11.0 µM 10% | [1]; at 33.0 µM 62% | [2]; at 1.2 µM 0% | [2]; at 3.7 µM 2% | [2]; at 11.0 µM 13% | [2]; at 33.0 µM 49% | [3]; at 1.2 µM -3% | [3]; at 3.7 µM 1% | [3]; at 11.0 µM 5% | [3]; at 33.0 µM 15% | [3]; at 100.0 µM 35% | [4]; at 1.2 µM -1% | [4]; at 3.7 µM 0% | [4]; at 11.0 µM 15% | [4]; at 33.0 µM 61% | [5]; at 1.2 µM -1% | [5]; at 3.7 µM -3% | [5]; [16] 15% | [5]; at 11.0 µM 19% | [5]; at 33.0 µM 54% | [5]; [17] 45% | [5]; at 50.0 µM 58.2% | [6]; at 1.2 µM -2% | [6]; at 3.7 µM 2% | [6]; [16] -1% | [6]; at 11.0 µM 20% | [6]; at 33.0 µM 59% | [6]; [17] 49% | [6]; at 50.0 µM 65.8% | [7]; at 1.2 µM 0% | [7]; at 3.7 µM 2% | [7]; at 11.0 µM 11% | [7]; at 33.0 µM 53% | [8]; [16] -3% | [8]; [17] 32% | [8]; at 50.0 µM 69.8% | [9]; at 1.2 µM -1% | [9]; at 3.7 µM -1% | [9]; at 11.0 µM 27% | [10]; [16] 43% | [11]; at 1.2 µM -7% | [11]; at 3.7 µM -1% | [11]; [16] -13% | [11]; at 11.0 µM 6% | [11]; at 33.0 µM 58% | [11]; [17] 20% | [12]; at 1.2 µM 2% | [12]; at 3.7 µM 3% | [12]; at 11.0 µM 20% | [12]; at 33.0 µM 39% | [14]; [16] 3% | [14]; [17] 43% | [15]; at 1.2 µM 3% | [15]; at 3.7 µM 8% | [15]; at 11.0 µM 22% | [15]; at 33.0 µM 51%
